Data from the supplement of paper PMC10849652.
The full data set covers some 8,800 targets. This sample favours those with a hit. About 0.5% of all pairs of compound and target were hits.

Key:
Assay in all cases: log2 fold change, soluble protein after heating vs DMSO (PISA); higher = thermal stabilisation; K562 lysate, 10 uM; active = over 0.2 and 3.5 SD of the protein, either way, in both replicates (recomputed)
[1] = compound: C1=CC=C(C=C1)[C@H](COC2=CC3=C(C=C2)NC(=O)N3)NC(=O)C4=CC=CN(C4=O)CC5=CC(=C(C=C5)F)F
Procedure, shortened: (§1)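 The values are log-two fold changes in thermal stability compared with solvent controls and come from duplicates. They were obtained by TMTpro 16plex LC-MS/MS, with channel sums equalised, on the supernatant after 21,000xg for 90 min. That supernatant came from crude K562 extract at 1 mg/mL protein treated with 10 μM compound for 30 min, heated for 3 min across 48°C-58°C, pooled and brought to 0.5% NP-40 at 4°C.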

[2] = compound: CC1=C(SC2=C1C(=N[C@H](C3=NN=C(N32)C)CC(=O)N)C4=CC=C(C=C4)Cl)C
Procedure, shortened: as §1

[3] = compound: CC1=C2C(=CC=C1)N=C(N(C2=O)C3=CC=CC=C3C)CN4C=NC5=C(N=CN=C54)N
Procedure, shortened: as §1

[4] = compound: Cc1sc2c(c1C)C(c1ccc(Cl)cc1)=N[C@@H](CC(=O)OC(C)(C)C)c1nnc(C)n1-2
Procedure, shortened: as §1

[5] = compound: c1ccc([C@@H]2C[C@H]2NC2CCNCC2)cc1
Procedure, shortened: as §1

Measured: log2 fold change

PCBP2 isoform 8 (UniProt Q15366)
Chain of UniProt Q15366 (Q15366 whole entry, looked up): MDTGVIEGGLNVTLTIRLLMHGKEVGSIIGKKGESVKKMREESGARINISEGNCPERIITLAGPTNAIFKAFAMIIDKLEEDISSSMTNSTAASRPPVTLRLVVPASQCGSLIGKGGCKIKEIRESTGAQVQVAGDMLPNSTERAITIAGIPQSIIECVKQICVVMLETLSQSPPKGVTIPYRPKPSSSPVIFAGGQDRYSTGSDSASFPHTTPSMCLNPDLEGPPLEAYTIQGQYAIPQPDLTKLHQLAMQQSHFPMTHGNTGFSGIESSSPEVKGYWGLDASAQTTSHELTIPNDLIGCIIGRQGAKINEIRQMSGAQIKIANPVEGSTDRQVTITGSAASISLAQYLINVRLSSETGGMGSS
inactive: [1] 0.098 | [2] 0.065 | [3] -0.038 | [4] -0.044 | [5] -0.101

PLA2G4B isoform 6 (UniProt P0C869)
Chain of UniProt P0C869 (P0C869 whole entry, looked up): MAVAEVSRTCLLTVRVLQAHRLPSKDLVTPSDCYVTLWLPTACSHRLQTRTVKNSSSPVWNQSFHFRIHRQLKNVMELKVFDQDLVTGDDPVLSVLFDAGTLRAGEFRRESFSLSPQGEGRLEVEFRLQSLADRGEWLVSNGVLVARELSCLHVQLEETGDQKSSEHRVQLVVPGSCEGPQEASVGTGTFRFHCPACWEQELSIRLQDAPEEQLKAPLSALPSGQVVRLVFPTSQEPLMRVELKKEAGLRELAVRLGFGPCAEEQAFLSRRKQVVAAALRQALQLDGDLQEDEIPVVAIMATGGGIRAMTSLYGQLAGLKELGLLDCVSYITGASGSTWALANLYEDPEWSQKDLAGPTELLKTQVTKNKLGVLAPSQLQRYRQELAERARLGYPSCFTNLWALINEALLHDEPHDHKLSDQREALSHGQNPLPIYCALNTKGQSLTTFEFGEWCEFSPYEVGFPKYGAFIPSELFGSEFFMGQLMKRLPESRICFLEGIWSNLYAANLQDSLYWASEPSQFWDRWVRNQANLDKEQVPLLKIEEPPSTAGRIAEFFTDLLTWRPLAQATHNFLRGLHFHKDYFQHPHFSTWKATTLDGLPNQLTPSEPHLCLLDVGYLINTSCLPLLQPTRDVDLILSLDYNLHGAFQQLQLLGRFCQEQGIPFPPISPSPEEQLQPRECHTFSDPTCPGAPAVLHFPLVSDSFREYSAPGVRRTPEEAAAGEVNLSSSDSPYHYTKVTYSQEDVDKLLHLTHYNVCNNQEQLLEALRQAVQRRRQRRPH
inactive: [1] -0.003 | [2] 0.024 | [3] -0.052 | [4] 0.099 | [5] -0.019

PRPH isoform 2 (UniProt P41219)
Chain of UniProt P41219 (P41219 whole entry, looked up): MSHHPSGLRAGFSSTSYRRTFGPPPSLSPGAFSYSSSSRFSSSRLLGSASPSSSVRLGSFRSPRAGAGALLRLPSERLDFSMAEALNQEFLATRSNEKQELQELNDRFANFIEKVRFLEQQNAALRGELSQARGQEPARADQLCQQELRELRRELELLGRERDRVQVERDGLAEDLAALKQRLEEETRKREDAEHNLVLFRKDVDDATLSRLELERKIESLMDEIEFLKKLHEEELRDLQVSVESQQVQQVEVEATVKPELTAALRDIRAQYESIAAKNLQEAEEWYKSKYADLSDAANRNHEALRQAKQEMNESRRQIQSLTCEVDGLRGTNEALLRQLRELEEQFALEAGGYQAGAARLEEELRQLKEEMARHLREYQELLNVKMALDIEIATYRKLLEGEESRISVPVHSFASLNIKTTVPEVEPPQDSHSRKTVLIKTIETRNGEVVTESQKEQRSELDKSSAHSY
inactive: [1] 0.002 | [2] -0.006 | [3] 0.03 | [4] -0.059 | [5] 0.119

PTPN23 (UniProt Q9H3S7)
Chain of UniProt Q9H3S7 (Q9H3S7 whole entry, looked up): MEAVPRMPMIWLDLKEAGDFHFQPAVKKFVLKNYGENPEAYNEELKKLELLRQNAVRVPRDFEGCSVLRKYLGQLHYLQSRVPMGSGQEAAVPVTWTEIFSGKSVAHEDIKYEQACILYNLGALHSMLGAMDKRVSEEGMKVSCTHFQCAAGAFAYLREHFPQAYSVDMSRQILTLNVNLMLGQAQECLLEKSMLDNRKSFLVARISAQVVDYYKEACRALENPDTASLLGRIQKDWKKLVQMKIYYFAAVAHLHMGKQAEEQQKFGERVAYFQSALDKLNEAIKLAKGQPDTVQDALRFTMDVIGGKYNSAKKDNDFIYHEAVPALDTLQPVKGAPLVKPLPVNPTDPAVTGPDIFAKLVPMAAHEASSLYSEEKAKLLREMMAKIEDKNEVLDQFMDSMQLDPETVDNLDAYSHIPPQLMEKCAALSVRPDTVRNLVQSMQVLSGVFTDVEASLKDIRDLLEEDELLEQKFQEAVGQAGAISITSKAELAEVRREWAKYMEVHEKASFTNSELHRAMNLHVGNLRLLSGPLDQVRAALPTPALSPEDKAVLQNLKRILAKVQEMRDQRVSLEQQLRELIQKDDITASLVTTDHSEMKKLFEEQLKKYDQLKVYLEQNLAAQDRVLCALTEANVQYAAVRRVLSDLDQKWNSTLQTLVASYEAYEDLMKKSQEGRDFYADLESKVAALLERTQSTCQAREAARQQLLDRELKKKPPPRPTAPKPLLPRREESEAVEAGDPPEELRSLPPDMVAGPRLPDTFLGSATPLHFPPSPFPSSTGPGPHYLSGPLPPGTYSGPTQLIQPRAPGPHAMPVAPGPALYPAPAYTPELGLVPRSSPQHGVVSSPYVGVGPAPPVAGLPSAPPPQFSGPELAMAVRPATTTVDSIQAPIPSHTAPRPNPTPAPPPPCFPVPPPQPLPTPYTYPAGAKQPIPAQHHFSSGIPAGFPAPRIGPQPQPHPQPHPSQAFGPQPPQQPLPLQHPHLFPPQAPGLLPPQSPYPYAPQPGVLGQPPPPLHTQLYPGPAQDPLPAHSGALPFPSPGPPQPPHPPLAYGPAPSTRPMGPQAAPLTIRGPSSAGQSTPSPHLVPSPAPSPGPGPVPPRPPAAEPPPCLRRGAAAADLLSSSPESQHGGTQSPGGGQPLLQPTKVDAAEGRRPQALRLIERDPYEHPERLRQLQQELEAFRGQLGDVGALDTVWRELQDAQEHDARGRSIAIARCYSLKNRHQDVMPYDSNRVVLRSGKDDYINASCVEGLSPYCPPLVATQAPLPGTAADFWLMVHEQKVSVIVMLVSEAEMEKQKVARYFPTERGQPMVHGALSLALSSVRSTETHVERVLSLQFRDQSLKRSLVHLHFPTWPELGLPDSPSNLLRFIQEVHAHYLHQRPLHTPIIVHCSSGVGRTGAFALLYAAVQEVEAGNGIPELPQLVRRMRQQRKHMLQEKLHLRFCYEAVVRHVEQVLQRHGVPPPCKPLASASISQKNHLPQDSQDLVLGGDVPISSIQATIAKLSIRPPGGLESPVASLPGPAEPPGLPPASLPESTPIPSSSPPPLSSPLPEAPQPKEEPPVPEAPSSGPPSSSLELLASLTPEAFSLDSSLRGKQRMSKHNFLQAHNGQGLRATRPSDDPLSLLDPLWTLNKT
inactive: [1] -0.033 | [2] 0.011 | [3] 0.007 | [4] 0.024 | [5] 0

POLR2M (UniProt P0CAP2)
Chain of UniProt P0CAP2 (P0CAP2 whole entry, looked up): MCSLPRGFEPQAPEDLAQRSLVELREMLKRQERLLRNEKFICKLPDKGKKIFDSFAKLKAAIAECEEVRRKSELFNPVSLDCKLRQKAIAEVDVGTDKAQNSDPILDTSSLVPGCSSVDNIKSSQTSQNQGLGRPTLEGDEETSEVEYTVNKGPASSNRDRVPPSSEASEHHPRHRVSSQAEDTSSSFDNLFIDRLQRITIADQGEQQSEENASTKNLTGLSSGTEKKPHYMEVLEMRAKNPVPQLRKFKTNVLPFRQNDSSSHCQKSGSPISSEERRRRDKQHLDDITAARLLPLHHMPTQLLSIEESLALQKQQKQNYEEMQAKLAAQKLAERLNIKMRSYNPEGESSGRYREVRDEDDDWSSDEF
inactive: [1] 0.026 | [2] -0.005 | [3] 0.025 | [4] 0.024 | [5] 0.005

PPP1R8 (UniProt Q12972)
Chain of UniProt Q12972 (Q12972 whole entry, looked up): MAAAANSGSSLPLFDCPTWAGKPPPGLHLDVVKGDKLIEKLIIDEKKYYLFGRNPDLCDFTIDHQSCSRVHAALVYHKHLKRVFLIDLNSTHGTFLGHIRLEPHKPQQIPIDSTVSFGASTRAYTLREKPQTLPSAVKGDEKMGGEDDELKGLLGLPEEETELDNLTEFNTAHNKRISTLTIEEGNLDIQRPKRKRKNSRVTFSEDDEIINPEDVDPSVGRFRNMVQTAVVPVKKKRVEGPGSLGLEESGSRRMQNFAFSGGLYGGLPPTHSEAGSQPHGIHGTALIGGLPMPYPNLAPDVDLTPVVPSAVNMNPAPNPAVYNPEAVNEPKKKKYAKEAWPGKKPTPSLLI
inactive: [1] 0.006 | [2] 0.017 | [3] 0.003 | [4] 0.059 | [5] -0.142

PCBP2 (UniProt F8W0G4)
inactive: [1] 0.16 | [2] 0.052 | [3] 0.043 | [4] 0.103

PRMT8 (UniProt Q9NR22)
Chain of UniProt Q9NR22 (Q9NR22 whole entry, looked up): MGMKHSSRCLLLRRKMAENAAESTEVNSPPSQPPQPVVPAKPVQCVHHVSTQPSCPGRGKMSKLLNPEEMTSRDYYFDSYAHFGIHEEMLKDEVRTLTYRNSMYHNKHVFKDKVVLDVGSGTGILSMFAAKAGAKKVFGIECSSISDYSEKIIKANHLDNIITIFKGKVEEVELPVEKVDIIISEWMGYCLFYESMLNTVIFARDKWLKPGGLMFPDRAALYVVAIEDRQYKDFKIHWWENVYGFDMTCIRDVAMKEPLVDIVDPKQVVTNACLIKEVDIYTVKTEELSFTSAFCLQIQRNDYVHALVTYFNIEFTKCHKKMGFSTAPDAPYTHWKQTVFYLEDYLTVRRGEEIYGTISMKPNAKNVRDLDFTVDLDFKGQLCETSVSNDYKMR
inactive: [1] -0.016 | [2] 0.031 | [3] 0.01 | [4] -0.041 | [5] -0.147

PCBP3 (UniProt P57721)
Chain of UniProt P57721 (P57721 whole entry, looked up): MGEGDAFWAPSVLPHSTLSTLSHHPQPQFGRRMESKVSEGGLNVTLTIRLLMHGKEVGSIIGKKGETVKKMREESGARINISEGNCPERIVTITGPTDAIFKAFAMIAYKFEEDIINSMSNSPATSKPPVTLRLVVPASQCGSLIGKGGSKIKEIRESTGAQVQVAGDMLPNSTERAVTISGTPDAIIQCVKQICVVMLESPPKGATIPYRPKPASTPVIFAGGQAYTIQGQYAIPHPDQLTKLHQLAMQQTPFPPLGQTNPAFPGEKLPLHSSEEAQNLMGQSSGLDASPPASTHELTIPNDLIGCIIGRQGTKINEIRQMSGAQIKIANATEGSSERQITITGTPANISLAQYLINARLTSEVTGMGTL
inactive: [1] -0.028 | [2] 0.014 | [3] -0.026 | [4] 0.021 | [5] 0
